The source of these data is article PMC7862700, “An all-to-all approach to the identification of sequence-specific readers for epigenetic DNA modifications on cytosine”.

Assay in all cases: DAPPL (digital affinity profiling via proximity ligation, sequencing); 10 mM Tris-HCl pH 7.5, 50 mM NaCl, 1 mM DTT, 4% glycerol, room temperature, 30 min; GST-TFs on glutathione beads, 16-mer random dsDNA library, 0.1% formaldehyde crosslink after washing; high values mean tight binding
One assay deals with T1, FEV (Homo sapiens, UniProt Q99581 1-238).
T1 sequence: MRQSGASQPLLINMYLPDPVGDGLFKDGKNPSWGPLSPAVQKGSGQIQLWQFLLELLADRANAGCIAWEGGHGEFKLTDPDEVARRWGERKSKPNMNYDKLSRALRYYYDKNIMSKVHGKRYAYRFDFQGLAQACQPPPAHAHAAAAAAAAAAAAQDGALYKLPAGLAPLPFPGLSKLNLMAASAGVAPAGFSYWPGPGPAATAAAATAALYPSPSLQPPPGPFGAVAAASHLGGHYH
Particulars: protein: recombinant; tags: N-terminal GST; dsDNA, one strand shown. In short, it runs like this: (§1)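 After expression in yeast as GST fusions, human transcription factors were bound to glutathione beads, DNA-barcoded and mixed with a tag-only sample. The pools were incubated with 200 nmole of a 16-mer random double-stranded DNA library in Tris/NaCl/DTT/glycerol buffer (30 min, room temperature), washed and crosslinked with 0.1% formaldehyde. Proximity ligation with BsaI/T4 ligase ran for 1 h at 37 °C, before PCR amplification and sequencing on an Illumina NextSeq500. Binding signal is a hexamer's read frequency for a factor divided by its frequency for the tag-only sample.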

A further assay deals with ETV5 (Homo sapiens, UniProt P41161 1-510). The settings on record: protein: recombinant; tags: N-terminal GST; dsDNA, one strand shown. The procedure, abridged: as §1
ETV5, sequence (P41161 whole entry): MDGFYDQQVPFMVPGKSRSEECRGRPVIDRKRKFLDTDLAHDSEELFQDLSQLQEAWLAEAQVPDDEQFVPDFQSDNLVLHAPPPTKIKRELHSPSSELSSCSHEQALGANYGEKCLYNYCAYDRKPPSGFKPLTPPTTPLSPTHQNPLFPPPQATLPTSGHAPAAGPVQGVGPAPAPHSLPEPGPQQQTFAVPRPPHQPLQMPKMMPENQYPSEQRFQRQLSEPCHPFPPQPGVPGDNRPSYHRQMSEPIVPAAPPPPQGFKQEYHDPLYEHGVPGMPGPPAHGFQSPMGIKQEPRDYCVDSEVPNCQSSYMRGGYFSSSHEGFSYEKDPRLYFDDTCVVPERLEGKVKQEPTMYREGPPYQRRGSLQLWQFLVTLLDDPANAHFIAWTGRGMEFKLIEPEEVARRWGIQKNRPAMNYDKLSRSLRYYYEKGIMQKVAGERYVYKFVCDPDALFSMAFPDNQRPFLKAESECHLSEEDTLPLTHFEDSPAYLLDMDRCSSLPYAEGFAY
For another assay, the target named is HSF1 (Homo sapiens, UniProt Q00613 1-529). The settings on record: protein: recombinant; tags: N-terminal GST; chain copies: 3; dsDNA, one strand shown. In short, it runs like this:
as §1

The target of another assay is T2, SPIC (Homo sapiens, UniProt Q8N5J4 1-248).
T2 sequence: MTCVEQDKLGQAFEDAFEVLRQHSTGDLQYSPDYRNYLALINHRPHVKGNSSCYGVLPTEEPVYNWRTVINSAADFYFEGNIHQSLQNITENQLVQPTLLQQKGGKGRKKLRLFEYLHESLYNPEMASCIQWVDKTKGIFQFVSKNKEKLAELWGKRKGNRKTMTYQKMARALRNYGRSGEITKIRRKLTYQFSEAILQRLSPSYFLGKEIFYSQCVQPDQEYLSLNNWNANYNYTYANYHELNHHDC
Particulars: protein: recombinant; tags: N-terminal GST; dsDNA, one strand shown. In short, it runs like this: as §1

The next assay has as its target ELF4 (Homo sapiens, UniProt Q99607 1-663). The settings on record: protein: recombinant; tags: N-terminal GST; dsDNA, one strand shown. The procedure, abridged: as §1
For a further assay, the target named is T3, ELK4 (Homo sapiens, UniProt P28324-2 1-405).
T3 sequence: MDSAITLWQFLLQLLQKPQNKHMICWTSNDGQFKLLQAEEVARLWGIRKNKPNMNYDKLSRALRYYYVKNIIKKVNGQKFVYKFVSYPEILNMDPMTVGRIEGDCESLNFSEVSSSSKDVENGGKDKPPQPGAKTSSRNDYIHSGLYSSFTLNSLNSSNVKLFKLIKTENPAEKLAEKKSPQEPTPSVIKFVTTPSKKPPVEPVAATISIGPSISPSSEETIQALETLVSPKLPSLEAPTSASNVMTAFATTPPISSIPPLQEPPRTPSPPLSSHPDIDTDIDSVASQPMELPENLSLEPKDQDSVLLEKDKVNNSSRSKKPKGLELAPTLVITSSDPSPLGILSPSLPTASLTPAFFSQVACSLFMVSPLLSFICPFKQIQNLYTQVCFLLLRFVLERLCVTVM
The settings on record: protein: recombinant; tags: N-terminal GST; dsDNA, one strand shown. The procedure, abridged: as §1

The next assay has as its target T4, ETV2 (Homo sapiens, UniProt O00321 1-342).
T4 sequence: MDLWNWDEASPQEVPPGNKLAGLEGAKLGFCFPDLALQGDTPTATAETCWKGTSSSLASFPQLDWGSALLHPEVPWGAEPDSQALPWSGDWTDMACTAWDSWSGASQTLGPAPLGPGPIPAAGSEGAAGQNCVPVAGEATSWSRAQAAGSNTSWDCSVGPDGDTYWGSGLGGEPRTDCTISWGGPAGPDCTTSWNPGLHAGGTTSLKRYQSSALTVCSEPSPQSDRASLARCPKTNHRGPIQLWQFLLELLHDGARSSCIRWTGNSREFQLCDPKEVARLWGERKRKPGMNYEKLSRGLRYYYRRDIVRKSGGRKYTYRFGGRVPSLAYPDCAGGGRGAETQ
The settings on record: protein: recombinant; tags: N-terminal GST; dsDNA, one strand shown. The procedure, abridged: as §1

Another assay deals with T5, ELF3 (Homo sapiens, UniProt P78545 1-371).
T5 sequence: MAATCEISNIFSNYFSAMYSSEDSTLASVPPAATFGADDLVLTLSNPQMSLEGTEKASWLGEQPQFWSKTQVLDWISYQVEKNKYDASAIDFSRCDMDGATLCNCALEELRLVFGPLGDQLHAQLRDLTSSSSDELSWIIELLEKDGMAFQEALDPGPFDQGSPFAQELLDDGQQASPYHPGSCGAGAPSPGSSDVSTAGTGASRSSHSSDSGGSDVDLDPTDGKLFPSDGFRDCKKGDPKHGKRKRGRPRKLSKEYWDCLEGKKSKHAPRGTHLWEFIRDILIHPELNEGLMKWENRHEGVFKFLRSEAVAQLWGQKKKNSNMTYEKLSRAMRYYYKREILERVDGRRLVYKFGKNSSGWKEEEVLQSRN
The settings on record: protein: recombinant; tags: N-terminal GST; dsDNA, one strand shown. In short, it runs like this: as §1

In the next assay the target is CRX (Homo sapiens, UniProt O43186 1-299). Particulars: protein: recombinant; tags: N-terminal GST; dsDNA, one strand shown. The procedure, abridged:
as §1

Another assay concerns the target ETV1 (Homo sapiens, UniProt P50549 1-477). Particulars: protein: recombinant; tags: N-terminal GST; dsDNA, one strand shown. The procedure, abridged: as §1

HSF1, sequence (Q00613 whole entry): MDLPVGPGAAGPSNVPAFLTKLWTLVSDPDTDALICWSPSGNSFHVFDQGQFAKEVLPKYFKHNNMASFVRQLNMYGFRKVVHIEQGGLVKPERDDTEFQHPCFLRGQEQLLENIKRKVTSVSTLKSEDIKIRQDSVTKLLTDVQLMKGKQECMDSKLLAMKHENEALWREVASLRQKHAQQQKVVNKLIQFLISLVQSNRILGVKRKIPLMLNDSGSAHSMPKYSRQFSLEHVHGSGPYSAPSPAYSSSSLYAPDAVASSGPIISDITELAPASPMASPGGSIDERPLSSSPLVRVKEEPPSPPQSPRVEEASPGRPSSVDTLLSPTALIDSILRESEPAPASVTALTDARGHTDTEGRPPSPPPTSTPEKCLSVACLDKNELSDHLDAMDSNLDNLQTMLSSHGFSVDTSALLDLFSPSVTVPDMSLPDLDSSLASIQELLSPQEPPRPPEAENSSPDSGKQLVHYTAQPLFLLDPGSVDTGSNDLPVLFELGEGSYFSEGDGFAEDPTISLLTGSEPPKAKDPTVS
ELF4, sequence (Q99607 whole entry): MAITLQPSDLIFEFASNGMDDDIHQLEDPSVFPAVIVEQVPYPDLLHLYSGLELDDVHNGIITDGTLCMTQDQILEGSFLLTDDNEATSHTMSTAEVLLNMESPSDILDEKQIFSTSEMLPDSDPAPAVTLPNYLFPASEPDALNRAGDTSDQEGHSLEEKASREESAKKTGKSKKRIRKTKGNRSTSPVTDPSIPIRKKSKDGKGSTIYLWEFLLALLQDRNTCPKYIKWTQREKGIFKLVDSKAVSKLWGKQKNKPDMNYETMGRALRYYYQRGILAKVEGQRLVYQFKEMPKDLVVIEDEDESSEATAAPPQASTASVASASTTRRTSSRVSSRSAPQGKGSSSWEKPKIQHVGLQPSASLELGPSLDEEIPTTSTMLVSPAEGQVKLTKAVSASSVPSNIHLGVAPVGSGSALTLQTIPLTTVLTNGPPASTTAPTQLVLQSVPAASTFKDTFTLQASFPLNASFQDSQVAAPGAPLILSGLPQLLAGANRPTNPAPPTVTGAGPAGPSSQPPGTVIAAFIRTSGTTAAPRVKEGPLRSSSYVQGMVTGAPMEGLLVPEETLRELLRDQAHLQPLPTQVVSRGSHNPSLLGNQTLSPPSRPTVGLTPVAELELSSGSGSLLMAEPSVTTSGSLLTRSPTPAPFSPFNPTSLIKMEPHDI
CRX, sequence (O43186 whole entry): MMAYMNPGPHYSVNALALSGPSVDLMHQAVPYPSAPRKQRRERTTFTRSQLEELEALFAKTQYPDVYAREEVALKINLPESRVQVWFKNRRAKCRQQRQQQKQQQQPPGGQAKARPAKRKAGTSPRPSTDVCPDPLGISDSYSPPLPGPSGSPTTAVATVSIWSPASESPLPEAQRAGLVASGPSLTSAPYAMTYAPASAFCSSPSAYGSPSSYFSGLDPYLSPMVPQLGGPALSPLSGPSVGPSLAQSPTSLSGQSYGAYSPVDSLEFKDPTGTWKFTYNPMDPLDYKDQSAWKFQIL
ETV1, sequence (P50549 whole entry): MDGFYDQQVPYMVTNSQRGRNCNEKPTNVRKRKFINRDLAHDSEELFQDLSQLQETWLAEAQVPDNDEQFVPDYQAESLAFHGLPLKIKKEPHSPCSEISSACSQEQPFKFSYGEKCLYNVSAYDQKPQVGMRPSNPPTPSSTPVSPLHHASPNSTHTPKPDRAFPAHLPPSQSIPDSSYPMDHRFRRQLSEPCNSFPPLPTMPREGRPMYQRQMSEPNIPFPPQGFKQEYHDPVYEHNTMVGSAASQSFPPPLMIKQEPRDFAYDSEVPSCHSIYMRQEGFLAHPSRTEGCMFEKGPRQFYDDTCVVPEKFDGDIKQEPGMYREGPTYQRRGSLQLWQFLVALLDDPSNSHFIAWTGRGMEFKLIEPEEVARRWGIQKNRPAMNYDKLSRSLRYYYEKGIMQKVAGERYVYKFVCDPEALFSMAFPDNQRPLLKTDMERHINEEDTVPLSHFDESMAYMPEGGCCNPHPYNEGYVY

On to GAATAA, for which the binding signal is 1.08 fold enrichment (6-mer frequency, TF over GST control) with FEV; 1.09 fold enrichment (6-mer frequency, TF over GST control) with ETV5; 1.62 fold enrichment (6-mer frequency, TF over GST control) with HSF1; 1.17 fold enrichment (6-mer frequency, TF over GST control) with SPIC; 1.13 fold enrichment (6-mer frequency, TF over GST control) with ELF4; 1.04 fold enrichment (6-mer frequency, TF over GST control) with ELK4. Also, the binding signal with ETV2 is 1.13 fold enrichment (6-mer frequency, TF over GST control); with ELF3, 1.12 fold enrichment (6-mer frequency, TF over GST control); in the assay with CRX it was 1.57 fold enrichment (6-mer frequency, TF over GST control); in the assay with ETV1, 1.03 fold enrichment (6-mer frequency, TF over GST control).

TTGACA: the binding signal was 1.34 fold enrichment (6-mer frequency, TF over GST control) with FEV; 1.28 fold enrichment (6-mer frequency, TF over GST control) with ETV5; 1.19 fold enrichment (6-mer frequency, TF over GST control) in the assay with HSF1; 1.21 fold enrichment (6-mer frequency, TF over GST control) in the assay with SPIC; 1.3 fold enrichment (6-mer frequency, TF over GST control) with ELF4; 1.47 fold enrichment (6-mer frequency, TF over GST control) with ELK4. Moreover, the binding signal is 1.36 fold enrichment (6-mer frequency, TF over GST control) in the assay with ETV2; 1.51 fold enrichment (6-mer frequency, TF over GST control) with ELF3; 1.22 fold enrichment (6-mer frequency, TF over GST control) with CRX; 1.33 fold enrichment (6-mer frequency, TF over GST control) with ETV1.

As for CTAACT, the binding signal with FEV was 1.34 fold enrichment (6-mer frequency, TF over GST control); with ETV5, 1.34 fold enrichment (6-mer frequency, TF over GST control); with HSF1, 1.19 fold enrichment (6-mer frequency, TF over GST control); in the assay with SPIC, 1.31 fold enrichment (6-mer frequency, TF over GST control); with ELF4, 1.4 fold enrichment (6-mer frequency, TF over GST control); with ELK4 it was 1.36 fold enrichment (6-mer frequency, TF over GST control). The binding signal in the assay with ETV2 was 1.27 fold enrichment (6-mer frequency, TF over GST control); in the assay with ELF3 it was 1.21 fold enrichment (6-mer frequency, TF over GST control); with CRX it was 1.21 fold enrichment (6-mer frequency, TF over GST control); with ETV1, 1.28 fold enrichment (6-mer frequency, TF over GST control).

Regarding CGTTTT, the binding signal with FEV was 1.19 fold enrichment (6-mer frequency, TF over GST control); with ETV5, 1.21 fold enrichment (6-mer frequency, TF over GST control); in the assay with HSF1, 1.12 fold enrichment (6-mer frequency, TF over GST control); with SPIC, 1.29 fold enrichment (6-mer frequency, TF over GST control); with ELF4, 1.16 fold enrichment (6-mer frequency, TF over GST control); with ELK4, 1.22 fold enrichment (6-mer frequency, TF over GST control). The binding signal with ETV2 was 1.35 fold enrichment (6-mer frequency, TF over GST control); in the assay with ELF3, 1.08 fold enrichment (6-mer frequency, TF over GST control); in the assay with CRX, 1.04 fold enrichment (6-mer frequency, TF over GST control); with ETV1, 1.17 fold enrichment (6-mer frequency, TF over GST control).

Turning to ATGTAA, the binding signal in the assay with FEV was 1.2 fold enrichment (6-mer frequency, TF over GST control); with ETV5, 1.24 fold enrichment (6-mer frequency, TF over GST control); in the assay with HSF1 it was 1.28 fold enrichment (6-mer frequency, TF over GST control); with SPIC, 1.17 fold enrichment (6-mer frequency, TF over GST control); in the assay with ELF4, 1.23 fold enrichment (6-mer frequency, TF over GST control); with ELK4 it was 1.28 fold enrichment (6-mer frequency, TF over GST control). The binding signal in the assay with ETV2 was 1.15 fold enrichment (6-mer frequency, TF over GST control); in the assay with ELF3, 1.39 fold enrichment (6-mer frequency, TF over GST control); with CRX, 1.41 fold enrichment (6-mer frequency, TF over GST control); with ETV1, 1.27 fold enrichment (6-mer frequency, TF over GST control).

GTTAAC: the binding signal with FEV was 1.18 fold enrichment (6-mer frequency, TF over GST control); in the assay with ETV5, 1.19 fold enrichment (6-mer frequency, TF over GST control); with HSF1, 1.02 fold enrichment (6-mer frequency, TF over GST control); with SPIC, 1.11 fold enrichment (6-mer frequency, TF over GST control); in the assay with ELF4, 1.19 fold enrichment (6-mer frequency, TF over GST control); in the assay with ELK4, 1.25 fold enrichment (6-mer frequency, TF over GST control). In addition, the binding signal with ETV2 was 1.2 fold enrichment (6-mer frequency, TF over GST control); with ELF3 it was 1.21 fold enrichment (6-mer frequency, TF over GST control); in the assay with CRX, 1.15 fold enrichment (6-mer frequency, TF over GST control); in the assay with ETV1, 1.2 fold enrichment (6-mer frequency, TF over GST control).

ATCACC: the binding signal is 1.09 fold enrichment (6-mer frequency, TF over GST control) with FEV; 1.11 fold enrichment (6-mer frequency, TF over GST control) with ETV5; 1.05 fold enrichment (6-mer frequency, TF over GST control) in the assay with HSF1; 1.1 fold enrichment (6-mer frequency, TF over GST control) with SPIC; 1.22 fold enrichment (6-mer frequency, TF over GST control) with ELF4; 1.07 fold enrichment (6-mer frequency, TF over GST control) in the assay with ELK4. For the same sequence, the binding signal was 1.03 fold enrichment (6-mer frequency, TF over GST control) with ETV2; 1.17 fold enrichment (6-mer frequency, TF over GST control) with ELF3; 1.14 fold enrichment (6-mer frequency, TF over GST control) in the assay with CRX; 1.1 fold enrichment (6-mer frequency, TF over GST control) in the assay with ETV1.
